Measurements: PubChem BioAssay
For some assays here: Entries with a potency or affinity are not part of this list. The source made the active and inactive calls.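 Rule for the calls, unless noted: active = fluorescence ratio normalized to control raised more than 50% in primary screen plus both repeat runs; inactive = the rest.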

Experiments:
[1] = test system: TRPC4 beta (transient receptor potential cation channel C4), mouse; assay: TRPC4 cation channel opening, retest – cell-based, Fluo4 calcium, HEK293 TRPC4beta/mu-opioid, duplicates, 10 µM, confirmation (AID 2426); details: Fluo4 calcium fluorescence, at 10 µM; stronger effect = higher value;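 for activation: percent rise of integrated ratio over buffer wells lacking compound which define 0%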
[2] = test system: transient receptor potential cation channel C4 beta (TRPC4), mouse; assay: TRPC4 cation channel opening, second retest – cell-based, second round, Fluo4, HEK293 TRPC4beta/mu-opioid, 1 µM, confirmation (AID 2461;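 active = primary screen active and over 50% activation in each of two duplicate runs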;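 for activation: 0% = wells without test compound as baseline of integrated fluorescence ratio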); details: Fluo4 calcium fluorescence, at 1 µM; stronger effect = higher value
[3] = test system: TRPC4 (transient receptor potential cation channel C4 beta), mouse; assay: potentiation of DAMGO EC20 TRPC4 response – cell-based, second round, Fluo-4, HEK293 TRPC4beta/mu-opioid, 1 µM, confirmation (AID 2554;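 active = primary screen hit whose fluorescence ratio, in both repeats, exceeds the weak agonist control mean by 3 SD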); details: DAMGO EC20, Fluo-4 calcium flux, at 1 µM; stronger effect = higher value
[4] = test system: TRPC4 beta (transient receptor potential cation channel C4), mouse; assay: potentiation of DAMGO EC20 TRPC4 response – cell-based, Fluo-4, HEK293 TRPC4beta/mu-opioid, confirmation (AID 2555;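 active = primary screen hit whose calcium fluorescence ratio, in both repeats, exceeds the weak agonist control mean by 3 SD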); details: DAMGO EC20, Fluo-4 calcium flux, at 10 µM; stronger effect = higher value
[5] = target: Short transient receptor potential channel 4 (Mus musculus) (UniProt Q9QUQ5); assay: blockers of DAMGO-evoked TRPC4 calcium flux – cell-based, Fluo4, HEK293 TRPC4beta/mu-opioid, confirmation (AID 2636;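 active = calcium signal cut by more than 3 SD below the full-agonist control yet still positive, in both repeats and the earlier primary screen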); details: at 10 µM; stronger effect = higher value
Chain of Short transient receptor potential channel 4 (Mus musculus) (Q9QUQ5 whole entry, looked up): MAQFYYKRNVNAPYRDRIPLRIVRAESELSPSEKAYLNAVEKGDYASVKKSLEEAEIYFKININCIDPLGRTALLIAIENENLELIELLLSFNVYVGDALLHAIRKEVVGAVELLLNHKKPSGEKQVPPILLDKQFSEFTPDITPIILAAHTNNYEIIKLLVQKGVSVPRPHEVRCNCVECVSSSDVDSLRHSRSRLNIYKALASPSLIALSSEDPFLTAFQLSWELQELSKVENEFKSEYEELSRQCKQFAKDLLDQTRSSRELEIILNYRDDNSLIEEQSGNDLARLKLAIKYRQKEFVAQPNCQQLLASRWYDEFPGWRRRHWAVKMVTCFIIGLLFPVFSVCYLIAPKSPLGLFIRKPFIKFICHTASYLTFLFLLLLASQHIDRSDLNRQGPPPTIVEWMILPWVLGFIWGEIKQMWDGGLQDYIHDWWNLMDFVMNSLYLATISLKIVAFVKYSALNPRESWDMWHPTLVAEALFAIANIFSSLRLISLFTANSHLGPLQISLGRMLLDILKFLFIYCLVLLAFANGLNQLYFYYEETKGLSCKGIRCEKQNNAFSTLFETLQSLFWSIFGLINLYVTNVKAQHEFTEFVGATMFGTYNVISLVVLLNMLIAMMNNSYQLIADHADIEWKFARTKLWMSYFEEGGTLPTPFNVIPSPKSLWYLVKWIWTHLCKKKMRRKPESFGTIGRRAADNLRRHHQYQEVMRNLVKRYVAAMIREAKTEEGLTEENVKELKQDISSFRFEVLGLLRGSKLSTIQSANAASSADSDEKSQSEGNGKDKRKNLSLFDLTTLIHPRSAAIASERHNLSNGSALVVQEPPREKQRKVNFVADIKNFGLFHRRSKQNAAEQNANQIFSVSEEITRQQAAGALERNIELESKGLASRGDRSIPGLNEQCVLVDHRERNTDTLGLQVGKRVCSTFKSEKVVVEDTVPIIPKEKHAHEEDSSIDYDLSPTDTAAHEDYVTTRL

[6] = target: Short transient receptor potential channel 4 (Mus musculus) (UniProt Q9QUQ5); assay: blockers of DAMGO-evoked TRPC4 calcium flux – cell-based, second round, Fluo4, HEK293 TRPC4beta/mu-opioid, 1 µM, confirmation (AID 2637;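 active = calcium signal ratio cut to more than 3 SD under the fully stimulated control mean yet still positive, in both repeats and the primary screen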); details: at 1 µM; stronger effect = higher value
[7] = target: Short transient receptor potential channel 4 (Mus musculus) (UniProt Q9QUQ5); assay: potentiation of DAMGO-evoked TRPC4 calcium signal – cell-based, HEK293 TRPC4/mu-opioid, Fluo-4 calcium, EC20 DAMGO, dose response (AID 434941;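 active = earlier screen potentiator hit that boosts the TRPC4 ion channel at some dose, with a dose response; inactive = no potentiation, no dose response, or not a prior hit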;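 note: calcium entry triggered by an EC20 dose of DAMGO at the co-expressed mu-opioid receptor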)
[8] = target: Short transient receptor potential channel 4 (Mus musculus) (UniProt Q9QUQ5); assay: block of DAMGO-driven TRPC4 calcium entry – cell-based, HEK293 TRPC4/mu-opioid, Fluo-4 calcium, dose response (AID 434942;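 active = primary screen inhibitor hit that blocks the TRPC4 channel at some tested dose, yielding a dose curve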)
[9] = target: Short transient receptor potential channel 6 (Mus musculus) (UniProt Q61143); assay: TRPC6 blockade by TRPC4 inhibitor hits – cell-based, HEK293, membrane potential dye, duplicate, selectivity assay for TRPC4 inhibitor project, confirmation (AID 434948;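 active = active in primary screen and both duplicates, each dropping signal beyond three positive-control SD with fluorescence still positive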); details: HEK293 TRPC6, membrane potential dye fluorescence, at 10 µM, stimulated with maximal-effect acetylcholine; stronger effect = higher value
Chain of Short transient receptor potential channel 6 (Mus musculus) (Q61143 whole entry, looked up): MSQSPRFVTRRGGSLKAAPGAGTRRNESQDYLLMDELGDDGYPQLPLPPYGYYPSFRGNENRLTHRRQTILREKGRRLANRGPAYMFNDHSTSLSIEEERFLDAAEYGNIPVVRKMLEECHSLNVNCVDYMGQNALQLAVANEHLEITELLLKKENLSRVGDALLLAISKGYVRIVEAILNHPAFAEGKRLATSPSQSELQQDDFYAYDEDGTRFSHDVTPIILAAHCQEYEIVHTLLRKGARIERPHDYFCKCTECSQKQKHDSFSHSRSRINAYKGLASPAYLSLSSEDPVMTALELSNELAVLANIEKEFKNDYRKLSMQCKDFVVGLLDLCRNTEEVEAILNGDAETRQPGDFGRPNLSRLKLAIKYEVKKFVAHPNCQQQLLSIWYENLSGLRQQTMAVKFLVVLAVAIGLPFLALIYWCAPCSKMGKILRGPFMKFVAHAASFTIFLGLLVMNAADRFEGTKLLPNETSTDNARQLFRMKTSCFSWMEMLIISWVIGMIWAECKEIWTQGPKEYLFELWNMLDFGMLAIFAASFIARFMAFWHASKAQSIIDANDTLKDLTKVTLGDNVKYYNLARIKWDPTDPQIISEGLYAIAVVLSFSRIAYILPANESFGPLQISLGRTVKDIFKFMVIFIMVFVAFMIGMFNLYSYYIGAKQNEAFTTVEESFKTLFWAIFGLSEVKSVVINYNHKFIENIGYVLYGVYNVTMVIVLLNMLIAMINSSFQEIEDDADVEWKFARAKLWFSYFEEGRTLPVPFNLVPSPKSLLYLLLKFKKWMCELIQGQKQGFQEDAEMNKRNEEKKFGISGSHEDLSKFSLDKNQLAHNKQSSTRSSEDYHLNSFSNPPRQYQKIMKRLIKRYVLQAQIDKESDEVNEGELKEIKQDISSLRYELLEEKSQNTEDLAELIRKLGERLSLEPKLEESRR

[10] = target: Short transient receptor potential channel 6 (Mus musculus) (UniProt Q61143); assay: TRPC6 opening by TRPC4 activator hits – cell-based, HEK293, membrane potential dye, duplicate, selectivity assay for TRPC4 activator project, confirmation (AID 434950;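 active = membrane potential signal rise above negative control mean plus 3 SD in both duplicates, also active in the earlier TRPC4 screen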;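 for activation: 0% = buffer only wells and 100% = acetylcholine maximal-effect wells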); details: HEK293 TRPC6, membrane potential fluorescence, at 10 µM; activation: stronger effect = higher value; outcome: activation
[11] = target: Short transient receptor potential channel 6 (Mus musculus) (UniProt Q61143); assay: positive modulators of mouse TRPC6 channel – HEK293 cells, membrane potential dye, duplicate, selectivity assay for TRPC4 potentiator project, confirmation (AID 434952;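 active = compound raising the membrane signal above positive-control mean plus 3 SD in both repeats, and a primary screen hit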); details: HEK293 TRPC6, membrane potential dye fluorescence, at 10 µM, maximal acetylcholine added after compound; stronger effect = higher value
[12] = target: Short transient receptor potential channel 4 (Mus musculus) (UniProt Q9QUQ5); assay: calcium flux activators in TRPC4/5HT1a cells, counter-screen for TRPC4 activator project, cell-based, second counter screen, HEK293 TRPC4/5HT1a, Fluo-4 (AID 434977;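 active = calcium signal rise above buffer-control mean plus 5 SD in both duplicates, and also a hit in the primary screen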;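 for activation: plate controls were assay buffer for no effect and maximal serotonin response for full effect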); details: Fluo-4 calcium flux, at 10 µM; stronger effect = higher value
[13] = serotonin-gated TRPC4 signal block – cell-based, second counter screen, HEK293 TRPC4/5HT1a, Fluo-4, counter-screen for TRPC4 inhibitor project, confirmation (AID 434978;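 active = primary screen active whose calcium signal fell more than 3 SD beyond the full-serotonin control mean in both duplicate plates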;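 note: serotonin given first at submaximal then at maximal dose after compound preincubation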); details: Fluo-4 calcium flux, at 10 µM, serotonin added to trigger calcium flux; stronger effect = higher value
[14] = test system: TRPC4 (mouse), co-expressed with 5HT1a in HEK293; assay: enhancement of serotonin-evoked TRPC4 response – cell-based, second counter screen, HEK293 TRPC4/5HT1a, Fluo-4, counter-screen for TRPC4 potentiator project, confirmation (AID 434979;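 active = signal rise over 3 SD above mean of control wells given weak agonist, in both repeats and first screen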); details: Fluo-4 calcium flux, at 10 µM, serotonin added at its EC20 dose; stronger effect = higher value
[15] = nonspecific calcium rise without TRPC4 – cell-based, HEK293 mu-opioid receptor line, counter-screen for TRPC4 activator project, confirmation (AID 449723;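 active = hit in primary screen, with calcium signal over 5 SD above buffer well mean in both duplicates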;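 note: counter screen cells carry the mu-opioid receptor alone and lack TRPC4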); details: HEK293 mu-opioid cells, Fluo-4 calcium fluorescence, at 10 µM; stronger effect = higher value
[16] = nonspecific potentiation of DAMGO calcium response – cell-based, HEK293 mu-opioid receptor line, counter-screen for TRPC4 allosteric potentiator project, confirmation (AID 449724;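 active = calcium signal rise more than 3 SD above the low-dose agonist control mean, in both duplicate plates and the primary screen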); details: HEK293 mu-opioid receptor cells, Fluo-4 calcium flux, at 10 µM, compound added before EC20 DAMGO stimulus; stronger effect = higher value
[17] = nonspecific flux increase, KCNQ1-free cells – parental CHO cells, counter-screen for KCNQ1 potentiator project (AID 493006;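 active = duplicate-averaged activation above buffer control mean plus 5 SD of those controls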;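 note: fluorescence ratio of max minus min over baseline after K+ and Tl+ depolarization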); details: parental CHO-K1 cells, FluxOR thallium flux, at 10 µM; stronger effect = higher value
[18] = target: Potassium voltage-gated channel subfamily KQT member 1 (Homo sapiens) (UniProt P51787); assay: enhancement of KCNQ1 channel thallium flux – FluxOR thallium flux, CHO cells, duplicates, confirmation (AID 493007;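 active = potentiation averaged over duplicate wells exceeding buffer-only control mean by more than 3 SD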;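 note: 0% = buffer-only wells and 100% = R-L3 activator control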); details: KCNQ1 cell line, FluxOR thallium flux fluorescence, at 10 µM; stronger effect = higher value, % of reference activator effect, buffer zero
Chain of Potassium voltage-gated channel subfamily KQT member 1 (Homo sapiens) (P51787 whole entry, looked up): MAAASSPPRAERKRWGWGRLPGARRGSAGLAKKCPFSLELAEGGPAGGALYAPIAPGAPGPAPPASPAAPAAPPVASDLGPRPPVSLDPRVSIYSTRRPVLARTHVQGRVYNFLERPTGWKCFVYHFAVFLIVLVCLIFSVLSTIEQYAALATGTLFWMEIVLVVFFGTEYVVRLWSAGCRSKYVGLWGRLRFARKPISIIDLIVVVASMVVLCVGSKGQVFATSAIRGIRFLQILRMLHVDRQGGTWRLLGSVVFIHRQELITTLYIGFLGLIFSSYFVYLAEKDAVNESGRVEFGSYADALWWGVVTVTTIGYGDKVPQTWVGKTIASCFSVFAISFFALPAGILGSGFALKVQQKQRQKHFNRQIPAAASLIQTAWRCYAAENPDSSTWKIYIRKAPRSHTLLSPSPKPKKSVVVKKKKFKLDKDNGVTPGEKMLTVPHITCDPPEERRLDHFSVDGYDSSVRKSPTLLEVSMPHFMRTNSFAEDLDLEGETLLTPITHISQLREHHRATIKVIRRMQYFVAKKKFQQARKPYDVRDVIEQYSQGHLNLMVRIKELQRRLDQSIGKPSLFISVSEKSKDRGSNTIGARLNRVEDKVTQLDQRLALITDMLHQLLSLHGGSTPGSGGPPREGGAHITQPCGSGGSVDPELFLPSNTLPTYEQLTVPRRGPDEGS

[19] = target: Potassium voltage-gated channel subfamily KQT member 2 (Rattus norvegicus) (UniProt O88943); assay: KCNQ2 thallium flux enhancement – KCNQ2-CHO-K1 cells, selectivity assay for KCNQ1 potentiator project (AID 493009;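 active = mean duplicate potentiation above the buffer control mean plus 5 SD of buffer wells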;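 note: assay conditions were tuned for KCNQ1 rather than KCNQ2 modulators; signal is max minus min fluorescence divided by baseline after thallium stimulus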); details: FluxOR thallium flux fluorescence, at 10 µM; stronger effect = higher value, scaled: buffer 0, activator control 100
Chain of Potassium voltage-gated channel subfamily KQT member 2 (Rattus norvegicus) (O88943 whole entry, looked up): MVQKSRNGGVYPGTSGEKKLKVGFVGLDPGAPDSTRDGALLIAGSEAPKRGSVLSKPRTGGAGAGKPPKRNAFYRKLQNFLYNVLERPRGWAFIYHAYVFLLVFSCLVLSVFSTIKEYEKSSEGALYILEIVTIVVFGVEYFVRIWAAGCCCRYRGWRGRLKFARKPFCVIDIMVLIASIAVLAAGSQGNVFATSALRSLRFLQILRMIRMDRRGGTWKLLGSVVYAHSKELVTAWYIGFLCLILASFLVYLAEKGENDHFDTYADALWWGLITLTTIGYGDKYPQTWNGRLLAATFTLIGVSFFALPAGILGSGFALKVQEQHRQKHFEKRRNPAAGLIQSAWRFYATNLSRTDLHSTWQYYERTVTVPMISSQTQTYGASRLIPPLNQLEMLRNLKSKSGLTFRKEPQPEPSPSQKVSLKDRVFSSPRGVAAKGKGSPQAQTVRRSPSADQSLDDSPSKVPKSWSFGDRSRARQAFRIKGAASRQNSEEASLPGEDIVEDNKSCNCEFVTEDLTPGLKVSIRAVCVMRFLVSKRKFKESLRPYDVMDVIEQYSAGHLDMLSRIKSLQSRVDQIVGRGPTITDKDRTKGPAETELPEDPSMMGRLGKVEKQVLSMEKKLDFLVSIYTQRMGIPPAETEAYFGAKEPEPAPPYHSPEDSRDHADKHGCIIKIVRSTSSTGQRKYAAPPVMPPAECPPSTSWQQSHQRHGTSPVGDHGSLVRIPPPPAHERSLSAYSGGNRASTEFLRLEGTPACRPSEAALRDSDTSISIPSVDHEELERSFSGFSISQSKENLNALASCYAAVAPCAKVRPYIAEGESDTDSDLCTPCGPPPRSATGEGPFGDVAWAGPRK

[20] = target: Potassium voltage-gated channel subfamily KQT member 1 (Homo sapiens) (UniProt P51787); assay: KCNQ1 activators by electrophysiology – IonWorks patch clamp, KCNQ1-CHO cells, orthogonal assay for KCNQ1 potentiator project, confirmation (AID 493184;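 active = current rise at least 3 SD above the untreated control mean in each of two repeat wells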); details: automated patch clamp current, at 10 µM; stronger effect = higher value

CNC[C@H](CC1CCCCC1)NC[C@H](Cc1ccccc1)NCCC12CC3CC(CC(C3)C1)C2
activation [1]: 219% (active) | outcome [2]: inactive | outcome [3]: inactive | outcome [4]: inactive | outcome [5]: inactive | outcome [6]: inactive | outcome [7]: inactive | outcome [8]: inactive | outcome [9]: inactive | outcome [10]: inactive | outcome [11]: inactive | activation [12]: 63.4% (active) | outcome [13]: inactive | outcome [14]: inactive | activation [15]: 51.7% (active) | outcome [16]: inactive

CCOC(=O)C1=NN(C(=O)c2ccc(C)cc2)C(O)(c2ccc(Cl)cc2)C1 (stereo unspecified)
activation [1]: 98% (active) | outcome [2]: inactive | outcome [3]: inactive | outcome [4]: inactive | outcome [5]: inactive | outcome [6]: inactive | outcome [7]: inactive | outcome [8]: inactive | outcome [9]: inactive | activation [10]: 217% (active) | outcome [11]: inactive | activation [12]: 66.4% (active) | outcome [13]: inactive | outcome [14]: inactive | activation [15]: 37.9% (active) | outcome [16]: inactive | activation [17]: 630% (active) | potentiation [18]: 336% (active) | potentiation [19]: 655% (active) | outcome [20]: inactive

O=C(Cn1c(-c2ccccc2)c[n+]2ccsc12)c1ccc(Br)cc1
outcome [1]: inactive | activation [2]: 77% (active) | outcome [3]: inactive | outcome [4]: inactive | outcome [5]: inactive | outcome [6]: inactive | outcome [7]: inactive | outcome [8]: inactive | outcome [9]: inactive | outcome [10]: inactive | outcome [11]: inactive | outcome [12]: inactive | outcome [13]: inactive | outcome [14]: inactive | outcome [15]: inactive | outcome [16]: inactive

O=C(c1sc2ccccc2c1Cl)N(Cc1cccs1)C1CCS(=O)(=O)C1 (stereo unspecified)
activation [1]: 265% (active) | activation [2]: 79% (active) | outcome [3]: inactive | outcome [4]: inactive | outcome [5]: inactive | outcome [6]: inactive | outcome [7]: inactive | outcome [8]: inactive | outcome [9]: inactive | activation [10]: 35% (active) | outcome [11]: inactive | activation [12]: 12% (active) | outcome [13]: inactive | outcome [14]: inactive | outcome [15]: inactive | outcome [16]: inactive

O=C(COc1ccccc1)NNC(=S)NC(=O)c1ccc(Cl)cc1Cl
activation [1]: 63% (active) | outcome [2]: inactive | outcome [3]: inactive | outcome [4]: inactive | outcome [5]: inactive | outcome [6]: inactive | outcome [7]: inactive | outcome [8]: inactive | outcome [9]: inactive | outcome [10]: inactive | outcome [11]: inactive | activation [12]: 44.7% (active) | outcome [13]: inactive | outcome [14]: inactive | outcome [15]: inactive | outcome [16]: inactive

CCCCN(C)CCCNC(=O)CN1N=C(c2ccc(Cl)cc2)CCC1=O
outcome [1]: inactive | outcome [2]: inactive | outcome [3]: inactive | outcome [4]: inactive | outcome [5]: inactive | outcome [6]: inactive | outcome [7]: inactive | outcome [8]: inactive | outcome [9]: inactive | activation [10]: 30% (active) | outcome [11]: inactive | activation [12]: 16.6% (active) | outcome [13]: inactive | potentiation [14]: 21.3% (active) | outcome [15]: inactive | outcome [16]: inactive

COc1ccc(CCN(C)CCC(=O)Nc2c(C)cc(C)cc2C)cc1OC
outcome [1]: inactive | outcome [2]: inactive | outcome [3]: inactive | outcome [4]: inactive | outcome [5]: inactive | outcome [6]: inactive | outcome [7]: inactive | outcome [8]: inactive | outcome [9]: inactive | activation [10]: 48.5% (active) | outcome [11]: inactive | activation [12]: 58.1% (active) | outcome [13]: inactive | outcome [14]: inactive | outcome [15]: inactive | outcome [16]: inactive
